In the library only some 1.5% were active in any assay of this set; here they are far more common.
TcdB inh = inhibitors of Clostridioides difficile toxin B glycohydrolase; P18177; TcdB glycohydrolase enzymatic assay, plate reader; inhibition, % at 9.99 µM; 350,000 tested, 0.24% active; in the data active means inhibition above about 10%
DUSP3 inh = DUSP3 (human) phosphatase inhibition; P51452; recombinant VHR phosphatase, pNPP absorbance; inhibition, % at 13.3 µM; 290,000 tested, 0.52% active; AID 1654; in the data active means inhibition above about 50%
BH1578 lux ind = quorum light induction in luxS cqsA deficient V. cholerae | V. cholerae BH1578 lux reporter, luminescence, 6 h | 350,000 tested, 0.16% active | activation, % at 18.7 µM | AID 588436; in the data active means activation mostly above about 9.7%, no sharp cut-off
CCHFV vOTU inh = blocks the CCHF virus ovarian tumor domain protease; CCHFV vOTU protease, Pep-AMC fluorescence; inhibition, % at 11.5 µM; 370,000 tested, 0.55% active; in the data active means inhibition above about 30%; further: 0% = vehicle wells with enzyme and 100% = no enzyme wells
PrPC surface inh = reduces human prion protein on the cell surface; P04156; cell surface PrPC, TR-FRET read-out; inhibition, % at 13.8 µM; 370,000 tested, 0.43% active; in the data active means inhibition above about 24%; further: 0% = median of the test wells and 100% = reference compound wells
SSB-PriA inh = blocks PriA binding to SSB C-terminal tail; AlphaScreen SSBct-PriA binding, biotinylated peptide; AID 1272365; 430,000 tested, 0.6% active; inhibition, % at 33 µM; in the data active means inhibition mostly above about 37%, no sharp cut-off; inactive means mostly below about 20%;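 further: plate controls were negative control peptide for no effect and reference peptide for full effect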
* marks the source's active call; other numbers are inactive results; i = inactive; nt = no result shown; ! = repeats disagree.

SMILES	TcdB inh	DUSP3 inh	BH1578 lux ind	CCHFV vOTU inh	PrPC surface inh	SSB-PriA inh
O=C(c1cccs1)N1CCCc2cc(NS(=O)(=O)CCc3ccccc3)ccc21	nt	nt	nt	nt	nt	-5
C[C@@H](Cc1ccoc1)NC(=O)CCc1ccccc1F	nt	nt	nt	nt	nt	-16
COc1ccc(-c2ccc3c(c2)[C@H]2[C@H](CCN2C(=O)C2CCCC2)[C@H](CO)N3C)cc1	-1	nt	nt	nt	nt	nt
C=CCC(C(=O)OC)(C(=O)OC)c1ccc([N+](=O)[O-])cc1[N+](=O)[O-]	1	26	i	-20	-31	8
COc1ccc(/C=C2/C(=O)ON=C2c2ccccc2)cc1OC	nt	22	i	12	0	8
CC(C)c1ccccc1OC[C@@H](O)CN1C(C)(C)CC(O)CC1(C)C	nt	nt	nt	nt	nt	-4
O=S(=O)(Cc1ccco1)C1CCN(S(=O)(=O)c2ccccc2F)CC1	nt	nt	nt	nt	nt	83*
Cc1cc(OC2CCN(C(=O)C3(c4ccccc4)CCOCC3)CC2)cc(=O)o1	nt	nt	nt	nt	nt	23*
Nc1n[nH]c(C(=O)N/N=C\c2cccs2)n1	nt	nt	nt	nt	nt	50*
OCCNc1nc(Nc2ccccc2)nc2ccccc12	nt	-5	17*	-7	6	-5
O=C(OCC(=O)N1CCCc2ccccc21)c1ccc(C(F)(F)F)cc1	11*	nt	0	21	-1	-5
Cc1ccc(S(=O)(=O)c2nc(N3CCCC(C)C3)sc2Cl)cc1 (stereo not drawn)	nt	nt	nt	nt	nt	-4
CCn1nnc2c(NCCc3ccccc3OC)ncnc21	nt	nt	nt	nt	nt	-7
CCCN1CCCc2cc(CCNS(=O)(=O)c3ccc(CC)cc3)ccc21	nt	nt	nt	nt	nt	51*
NS(=O)(=O)c1ccc(NN=C2CCCCC2C2CCCCC2)c([N+](=O)[O-])c1 (stereo not drawn)	nt	nt	nt	nt	nt	40*
O=[N+]([O-])c1ccc(S(=O)(=O)Nc2nc(-c3ccccc3)cs2)cc1	13*	2	i	13	-5	12
CC(=O)OCc1cc(-c2nn(C)c(=O)c3ccccc23)ccc1C	1	4	i	9	2	-8
O=C(O)c1ccc(O)cn1	nt	nt	nt	nt	nt	88
O=C(NCCCn1ccnc1)Nc1ccc(F)c(Cl)c1	nt	nt	nt	nt	nt	43
Cc1ccc(O)c(N=Nc2ccc(S(=O)(=O)N3CCOCC3)cc2)c1	0	14	0	-1	-24	39*
COc1ccc(-n2ccnc2SCC(=O)Nc2ccc(Cl)cc2)cc1	nt	nt	nt	nt	nt	49*
O=C(C1CCC(CNS(=O)(=O)c2cccc3cccnc23)CC1)N1CCc2ccccc21 (stereo not drawn)	1	54*	0	2	4	1
CN(C)S(=O)(=O)c1cccc(NC(=S)NN=Cc2ccc(O)c(O)c2O)c1	nt	nt	nt	nt	nt	102*
COCC(=O)N1CC[C@@H]2[C@H]1c1cc(-c3ccc(F)cc3)ccc1N(C)[C@H]2CO	15*	nt	nt	nt	nt	nt
Cc1ccc(S(=O)(=O)N2CCOCC2)cc1NC(=O)CNCc1ccccn1	2	7	0	-9	-6	44*
SMILES	TcdB inh	DUSP3 inh	BH1578 lux ind	CCHFV vOTU inh	PrPC surface inh	SSB-PriA inh
COCCN(Cc1ccoc1)C(=O)C1CCN(S(C)(=O)=O)CC1	nt	nt	nt	nt	nt	-6
COc1ccc(N=c2cc(-c3ccc(O)cc3)oc3ccccc23)cc1	2	-3	0	6	-8	42*
Cc1nc(N2CCCCC2)c2c(C)c(C(=O)Nc3cccc(C(F)(F)F)c3)sc2n1	1	1	0	-1	7	-11
COc1ccc(-c2cnc(C(=O)Nc3ccccc3SC)o2)cc1	nt	nt	nt	nt	nt	-7
CN1CCCc2cc(C(CNC(=O)c3ccc(C(F)(F)F)cc3)N3CCOCC3)ccc21 (stereo not drawn)	nt	nt	nt	nt	nt	25
Cc1cc(C(=O)Nc2ccccc2-c2csc(-c3ccccc3F)n2)c(C)o1	nt	nt	nt	nt	nt	3
COc1cccc(-n2ccnc2SCC(=O)Nc2ccccc2C(F)(F)F)c1	nt	nt	nt	nt	nt	44*
CC(C)(Oc1ccc(Cl)cc1)C(=O)NCCNc1ccc(Nc2ccccn2)nn1	nt	nt	nt	nt	nt	31*
CSc1nc(Cc2ccccc2)nc2ccccc12	0	53*	0	-5	4	-46
CCN1CCN(C(=O)NCC2(O)Cc3ccccc3C2)C(=O)C1=O	nt	nt	nt	nt	nt	-1
COc1cc(/C=C/C(=O)OCC(=O)NC(=O)NC(C)C)ccc1OCC#N	nt	-2	i	4	-6	-10
COc1ccc(CNC(=O)c2ccc3c(c2)N(C)CCS3)cc1	0	25	0	-133	12	5

Assay outcomes (PubChem BioAssay)
